Over roughly 33,000 sequences, “E-score (-0.5 to 0.5)” has its median near -0.0014; the highest 2% begin near 0.25. Many of the other results were omitted from the sample, so the highest values are more common in it than they were.
These sequences were tested against T1, Cad1 (UniProt P24813) (assay: PBM E-score (8-mer binding enrichment) (E-score (-0.5 to 0.5)); higher = stronger / more preferred TF binding). Conditions: protein concentration: 100 nM; construct: GST-full length.
T1 sequence: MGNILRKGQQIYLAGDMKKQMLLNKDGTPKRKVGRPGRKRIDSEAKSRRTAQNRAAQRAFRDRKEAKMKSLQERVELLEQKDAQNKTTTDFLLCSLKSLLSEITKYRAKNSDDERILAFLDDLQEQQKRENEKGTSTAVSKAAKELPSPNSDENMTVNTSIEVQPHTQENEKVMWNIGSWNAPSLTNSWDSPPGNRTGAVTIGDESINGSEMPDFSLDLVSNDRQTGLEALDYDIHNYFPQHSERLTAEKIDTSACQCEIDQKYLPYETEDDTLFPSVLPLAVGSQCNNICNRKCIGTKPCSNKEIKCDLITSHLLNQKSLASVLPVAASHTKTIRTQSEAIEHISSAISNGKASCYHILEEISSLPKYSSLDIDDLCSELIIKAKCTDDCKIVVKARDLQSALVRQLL
Procedure: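 Universal 'all 10-mer' protein binding microarrays (Agilent AMADID 015681) probed with GST-tagged S. cerevisiae TFs (full-length or DBD) made by in vitro transcription/translation (PURExpress), about 100-200 nM. Bound TF was detected with fluorescent anti-GST. Each ungapped 8-mer (which stands for itself and its reverse complement) is scored by the PBM enrichment score (E-score), a modified Wilcoxon-Mann-Whitney statistic from -0.5 to +0.5, computed with the Universal PBM Analysis Suite. Scale: above 0.35 generally sequence-specific binding.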

Sequence	PBM E-score
ATTGTTAA	0.0122
AGCGCTGA	0.258
CACGATTA	0.162
GGGTATAC	0.0548
CTTACGTA	0.328
CCCTCGAC	-0.0126
CAAAAGAC	-0.00184
CCTAGCAA	-0.0559
ACTAATAA	0.226
AGGGTTGA	-0.0586
AAGCGCTC	0.0197
AATTTATA	0.241
GAGTAATA	0.198
ATACACCA	0.12
ACTTCAGG	-0.041
ACTAAAAA	0.107
AGTAATTA	0.283
AAATTAAC	0.0173
CACACTTC	0.0239
AGTCAGGA	0.141
ATCATTTC	0.136
CTCATGGC	-0.0384
GACCCGGC	-0.0968
AGAAAATC	-0.0518
GTGCGCGA	-0.0729

Sequence	PBM E-score
CGTAACCC	-0.0539
ACTACTAC	0.0727
AGTAAACT	0.105
TGACCGCA	0.0752
ACAGACAA	0.29
AATATTCA	0.157
CTTTACTA	0.213
ATCATAAT	0.144
AAGCCTCG	-0.00547
CGCGAAGA	0.273
GGTAATCA	0.203
AATTAGAC	0.0936
CAATTATG	0.105
CAAGCTTG	-0.294
ATTCCGCA	-0.0887
CATTAATA	0.297
CTATATAA	0.0617
AAACTCAT	0.253
GCACGAAA	0.197
CGCATGCC	0.252
TGCATACA	0.0433
AATGCGCT	0.0389
GCAATACA	0.291
AAGCGACT	-0.0195
CGAGCGAC	0.0243

Sequence	PBM E-score
TGTGACAA	0.0395
GGATCGAA	0.045
AGTATTAG	0.299
AGCCTACC	-0.282
CAACATAA	0.255
ATGTTTCC	-0.00726
AATGCATA	0.0741
CCATGCAG	-0.0439
AACGGGAA	0.00234
CCATAAGA	-0.0777
TATTAGAA	0.24
TCATATAA	-0.00059
CTGTTAAC	0.258
AATATAGT	0.281
GTGATTAA	0.228
ATCGATCG	0.188
AGCGCGCA	0.355
CGCAGATC	0.098
CAGTGGAA	-0.0557
ACTAATCC	0.242
GGAAGAAA	-0.0518
TAACTGAA	-0.0483
TCATGTCA	0.139
CACAAGCG	-0.145
ACCGTCTC	0.138

Sequence	PBM E-score
CGTAACAA	0.0611
GTACTTCA	0.251
GATCCGTA	-0.0959
CCCTTTAA	-0.135
CGATCCGC	0.163
AATATCAA	0.138
AGAAGGTA	0.103
ATTGTCCG	0.271
CTCCGCAG	0.00742
AAGTTGCT	0.0232
CTGTGACA	0.209
CGCGCGTA	0.152
CCATAGTC	-0.0534
ACTTAGTC	-0.016
AGTTATAA	-0.037
ATTAATTG	0.313
ACCATCAG	-0.00772
ATTTATTA	0.186
AGATGAAA	0.02
ACAAATAA	0.206
AGTCGCGC	0.212
CCTGCTAA	-0.128
CACGGATA	0.22
ACAAATCA	0.279
CTCTCCTA	-0.129

Sequence	PBM E-score
AACGAAAT	0.303
CGAACAAA	0.28
CCTGATTC	0.0985
AATTCGTA	0.0688
CTTAACTC	0.0365
CTTAATCA	0.141
CCAAATAA	0.15
CCGGACTA	-0.0508
AGGGCACA	-0.116
CTAAATTA	0.2
CTTGCAAA	0.105
GAATGGTC	-0.0781
CTGTTCGA	-0.08
GAACCGAC	0.105
CACAAGTA	-0.0393
CAGCGGCA	-0.0412
TTATCAAA	0.3
TGAAAGAA	0.253
AATATTGC	0.294
GGCTCATA	0.0877
AGATTTCC	0.185
ATGTCGAA	-0.00122
TAATCCAA	0.255
CGGGTTTC	0.179
ACTGTTTG	-0.0907

Sequence	PBM E-score
AATTAGTC	0.346
AGATCAAT	-0.021
CTAAGCAG	-0.078
TTAATTAA	0.0562
GACGTTAA	0.245
ACATATAC	0.0911
AAATCGGA	0.171
AAGTGGAA	-0.0197
TAAAATTA	0.297
CTATATAG	0.0376
GAGTTGAC	-0.0116
CTTTAATC	-0.00133
GAATTATA	0.19
ACCGAGAT	0.0127
ACTAGGAT	-0.0418
AATTAGAG	0.0346
AGGCCGAA	-0.0603
CCATTCTC	-0.114
GCAACAGC	-0.076
AATTATTA	0.249
TGCCGCCA	0.0461
GTGCGCTA	0.0718
CGAGCTTC	0.258
GTAAGGAC	-0.19
CCCCGCCC	0.114

Sequence	PBM E-score
GAATAATA	0.221
ATCGTAAG	-0.0168
CGATGAAG	-0.0787
CGATCGGA	0.0447
ATTATTCA	0.26
AATTATAG	0.0146
GATATTCA	0.0631
CCGCGCAA	0.0795
GGCGCTAC	-0.214
GTTGTACA	0.286
AGTGGTAC	-0.103
AACACAGG	-0.0364
CAACATAC	0.132
CGCATATA	-0.0685
AACGACCT	-0.0376
CAACCGAA	0.168
ATAATTCC	-0.00553
CAAACCGG	-0.0831
AACTAGCC	-0.0573
AGCACTAC	-0.0732
CACCGATG	-0.179
AACCTGCC	-0.164
AAGCCTTG	0.00151
AGGATCCC	-0.144
GATTTCGC	0.28

Sequence	PBM E-score
ACTGGTCA	-0.0283
ACTCGTAA	0.292
AGAATACA	0.0745
GCATATCA	0.278
CCTTATCA	0.257
ACCGGAAA	0.135
ACAGCTGT	0.261
CCACCATA	-0.0653
CCGATCGA	0.0111
ACTTACGG	0.0069
ATTAATAC	0.199
AGCCAGAT	-0.239
CCCAAAAA	-0.0252
CCCGCGGG	0.0407
GGGATGCA	-0.167
AATCCACG	0.048
AATCTGCG	0.00478
ACGAATAT	0.268
ATTCGGGG	0.0825
AATATTTA	0.213
AAGATCCA	-0.089
ATGACAAC	0.183
GTTTACTA	0.195
ATTACGTG	0.163
CTTCCATA	-0.244

Sequence	PBM E-score
ACGCATGA	0.0155
ATCAATTC	-0.026
TCGCGCAA	0.27
ATAATTAA	0.323
ACAAATTA	0.295
AAGAAGTA	0.12
ATTAGTTG	0.216
GGACATAA	0.102
TAGCGCGA	0.211
ATACGTAA	0.2
ATTGCGCA	0.103
ACGATCGT	-0.0266
ACCCGCGC	0.256
CGTCAAGC	-0.0629
CCTACCGC	-0.0896
ATAATCAG	0.225
GTCTACAC	0.0321
CCAGTTTC	-0.155
GAATATTA	0.227
CTTATAAA	0.275
AGAGTTGG	-0.0857
CCAGACAA	0.0234
CGTAATTA	0.249
CTAGCTAA	-0.0595
AACGAACA	0.269

Sequence	PBM E-score
AGACCGGA	-0.062
ATAAGGGG	-0.0559
CATTTATC	0.15
GCTTATCA	0.0614
AAATCGTA	-0.0277
CGCGAAGC	0.219
ATGATTGA	0.0737
AGTCGACG	0.296
AATTTAAT	0.252
ACAAACTC	0.052
AACGATAG	0.0593
AACTCCGT	0.0805
AATATTAA	0.281
CAGCCACC	-0.0873
CCCCTGCA	-0.246
ATAAGCGA	0.287
CGGGTGAC	-0.0446
ATGACAAA	0.414
TGAGCGAA	0.123
ATATATAT	0.295
CTGTCGAC	-0.0383
TGTTGCAA	0.228
AATTACGA	0.148
TCTAAAAA	-0.0235
GGAAATTA	0.208

Sequence	PBM E-score
AAGAGCTG	0.0198
ACTTATAT	0.202
CGCGTGAG	0.269
CTTAATAC	-0.0147
CTTAATTC	0.177
CATTTCGC	-0.15
AACCAATC	0.0878
ATCAACCC	0.0896
CTCCCTGA	-0.247
CCTGGGGC	-0.343
ACAAGAAT	0.00675
AAAGAACC	0.0643
GGCGGTAC	-0.0694
AATCGCGC	0.327
AAGAATGC	0.0333
AGCTGCGC	0.0681
CATTGGAA	0.0544
ACTTACGA	0.184
ATCGCATA	0.0254
CAGCTGAG	0.0708
GACAAGCA	-0.021
AATATAAG	0.297
CTTCGCGA	0.143
TAGTAATA	0.371
AATCGGAG	0.0523

Sequence	PBM E-score
CACTAAAA	0.19
ATTACAGG	0.228
TAATTTGA	0.106
ACATTTAA	0.253
ATCTTCAC	-0.0332
CTAAGCAA	0.0503
CGAACTCC	0.0429
CGCAATCC	0.248
GGCCTCAC	0.0157
CGAACAAG	0.128
ACAGCCAA	0.0312
ACATAACA	0.273
AGGGGGAA	-0.248
GACAAAGC	0.06
CAATTTTA	0.27
CACAATTA	0.00794
ATAACTCC	0.0565
ACTTTGGC	-0.0521
CATCGTGC	0.162
CCAATCGA	0.105
ACAGAAAC	0.116
ACGGTGAC	-0.102
AAATCGTC	0.0296
AGAGAGAA	-0.0532
CGGAACAC	0.235

Sequence	PBM E-score
CAATACTA	0.0552
CGAGCTTA	0.214
AGTGATTA	0.287
ACGGATAG	0.0118
GCGATCGC	0.241
CGGTTGGC	0.0738
CAGCGCTG	0.263
CTAAGCGA	0.0774
TCAGCTGA	0.31
GGTGATTA	0.236
AGACTTCG	-0.0445
AAAATTGT	0.167
AGAAATTC	0.13
CAATTCGA	-0.0688
AGTCAGGG	-0.148
GATTGCAA	0.117
GCGGGTAC	0.0345
TGGCGCAA	-0.0637
CCATATCA	-0.00962
CGATTGTC	0.174
CTGAGTAC	-0.06
TAAAAGAA	0.0891
CATTAAGC	0.0681
AAATTAGG	0.13
ACTGATTG	0.0651

Sequence	PBM E-score
ATAAATAC	0.252
ACCAAAAA	0.278
ATGGTCCC	-0.189
AGCGCGCG	0.311
CGTCGCGA	0.111
TCCTGACA	0.125
AACCAGTA	0.157
CGCGAAAA	0.246
AAATATAT	0.305
AACGCCAT	-0.0315
ACAGAAAG	-0.0964
GTAGGAGA	-0.124
GAAGCCAA	-0.183
ACATACGA	0.117
CACCATCA	0.0657
GATACCCA	0.122
CACTTCCC	-0.118
GTATCATA	0.288
ATTGTGAA	0.0555
CCGGACTC	0.281
CGATCCGA	0.251
